# Most compounds without a hit are left out; they make up all but 21% or so of the library.
# NS1 function inh – qHTS Assay for Inhibitors of Influenza NS1 Protein Function; Potency, µM (series often up to 46.1 µM); 270,000 compounds, 0.4% hits; calls by dose curve; note: actives are rising curves; nearly all actives have a fitted effect of over 50% in size
#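 A cell-based growth assay was used: compounds that relieve NS1-induced slow growth of budding yeast raise OD600. Assay medium was yeast nitrogen base with ammonium sulphate and -URA supplement, pH 6.0, with 2% galactose.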
# Cycloheximide cs – Cycloheximide Counterscreen for Small Molecule Inhibitors of Shiga Toxin | AID 2314, 2010 | 300,000 compounds, 12% hits | cell reporter, cycloheximide protein synthesis inhibition counterscreen | max response, %; in the data active = max response mostly above about 13%, no sharp cut-off; inactive = mostly below about 14%; note: read at 38.3 µM for the half of the compounds with a filed dose
# Pf growth 48h – Primary qHTS for delayed death inhibitors of the malarial parasite plastid, 48 hour incubation. P. falciparum luciferase growth in erythrocytes, 48 h. Potency, µM (doses to about 28.7 µM), usual class: inhibitors. 310,000 compounds, 5.9% hits. AID 504832, 2011
#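 First compound was added to culture medium, then infected red cells at 0.1% parasitemia and 2% hematocrit (final). After incubation at 37 C under 5% CO2, luciferase detection reagent was dispensed and light output recorded.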
# SARS PLP yeast – qHTS of Yeast-based Assay for SARS-CoV PLP; S. cerevisiae expressing SARS-CoV PLpro, growth rescue; Potency, µM (top dose mostly 32.9 µM), most hits filed as activators; 330,000 compounds, 0.19% hits; AID 485353, 2010; calls by dose curve; note: nearly all actives have a fitted effect of over 55% in size
# Shiga inhibitor – A qHTS for Small Molecule Inhibitors of Shiga Toxin; AID 2315, 2010; inhibition, % at 38.7 µM; 290,000 compounds, 9.2% hits; Vero cells, Shiga toxin protein synthesis inhibition reporter; in the data active = inhibition mostly above about 28%, no sharp cut-off; inactive = mostly below about 43%
# Pf growth 96h – Primary qHTS for delayed death inhibitors of the malarial parasite plastid, 96 hour incubation. P. falciparum luciferase reporter growth, 96 h. Potency, µM (series often up to 28.7 µM), usual class: inhibitors. 320,000 compounds, 6.9% hits
#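 Readout is luminescence from an integrated firefly luciferase in P. falciparum. Red cells, 2% hematocrit and 0.05% parasitemia final, were cultured with compound through two parasite generations (96 hours) at 37 C, 5% CO2.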
# Numbers stand for hits; i = inactive; ? = inconclusive; nt = no result given; [ ] = another dose, or the depositor's remark. Unless noted, calls come from the whole dose curve; as a rule, active = well fitted inhibition curve with a large enough effect; inconclusive = small, poorly fitted or top-dose-only effect, or another doubt; inactive = no such curve, though single readings can be large or run the other way.
SMILES,NS1 function inh,Cycloheximide cs,Pf growth 48h,SARS PLP yeast,Shiga inhibitor,Pf growth 96h
COC(=O)c1c(-c2ccccc2)csc1NC(=O)c1ccco1,i,71,i,i,153,i
COc1cccc(NC(=O)CN2CCc3ccccc3C2)c1,i,17,i,i,i,i
CCOC(=O)c1c(NC(=O)CSc2nnc(-c3c[nH]c4ccccc34)n2CCOC)sc2c1CCCCC2,i,i,?,i,i,9.28µM
COc1cc2c(cc1OC)CN(CC(=O)Nc1cccc(C(F)(F)F)c1)CC2,i,i,i,i,i,i
O=C(COc1ccc(Cl)cc1)Nc1ccccc1Cl,i,49,?,i,76,?
COc1ccc(C2=NC(c3ccccc3)CO2)cc1 (stereo not given),i,56,i,i,96,i
O=C(COc1ccccc1)NC1CCCN(Cc2ccccc2F)C1 (stereo not given),i,i,?,i,i,?
CC(=O)N1N=C(c2ccc(C)o2)CC1c1cccc(F)c1 (stereo not given),i,i,i,i,i,i
Cc1ccc(S(=O)(=O)NCc2cccnc2)cc1,i,i,i,i,i,?
COc1ccc(C(C)=O)cc1CSc1nnc(Nc2ccccc2C)s1,i,i,?,i,i,4.1µM
COc1ccc(CN(C)C(=O)c2ccc(NC(=O)CC3SC(N4CCCC4)=NC3=O)cc2)c(OC)c1 (stereo not given),nt,nt,?,i,nt,?
COc1ccc(NC(=O)C2CCN(Cc3cnn(-c4ccccc4)c3-n3cccc3)CC2)cc1OC,i,34,?,nt,49,i
O=C(O)C1SCCN1S(=O)(=O)c1ccc(N=NN2CCOCC2)cc1 (stereo not given),i,i,i,i,i,1.9µM
CSc1ccc(S(=O)(=O)Nc2ccc(OCC(=O)N3CCOCC3)cc2)cc1,i,i,i,i,i,i
O=c1[nH]n(Cc2ccccc2)c(=O)c2ccccc12,i,26,i,i,i,i
COc1cccc(-c2cc(C(=O)NCC3CCCO3)c3ccccc3n2)c1 (stereo not given),i,i,i,i,i,i
CCCn1c(SCC(=O)N2c3ccccc3CCc3ccccc32)nc2c1c(=O)n(C)c(=O)n2C,i,i,15µM,i,i,i
CCOC(=O)Cc1csc(NC(=O)COc2ccccc2)n1,?,i,i,i,i,i
COc1ccc(NS(=O)(=O)c2cc(C(=O)N3CCN(C/C=C/c4ccccc4)CC3)ccc2C)cc1,nt,nt,12µM,i,nt,?
Cc1ccc(NC(=O)CSCC(=O)N(C)CC(=O)Nc2ccccc2C(F)(F)F)cc1,nt,nt,i,i,nt,i
CC1CC(C)CN(C(=O)C(C)N(C)CC(=O)Nc2ccccc2Cl)C1 (stereo not given),nt,i,i,i,i,i
CCc1ccc2n(-c3ccc(OC)cc3)c([S-])c(C(=O)Nc3cc(C)cc(C)c3)[n+]2c1,i,i,13µM,i,i,8.3µM
Cc1cc(C)n2nc(C(=O)OCC(=O)Nc3ccc(C)c(S(=O)(=O)N4CCOCC4)c3)nc2n1,nt,nt,nt,i,nt,nt
CCCCCOc1ccc(C(=O)NC(CCC)C(=O)O)cc1 (stereo not given),i,i,i,i,i,i
Cc1cc(C)cc(OCC(O)CN2CC(C)OC(C)C2)c1 (stereo not given),i,i,i,i,i,?
SMILES,NS1 function inh,Cycloheximide cs,Pf growth 48h,SARS PLP yeast,Shiga inhibitor,Pf growth 96h
O=C(Nc1ccc(SC(F)F)cc1)c1ccc(F)cc1,i,37,i,i,145,i
COc1ccc(-c2n[nH]c(=S)n2-c2ccc(Br)cc2)cc1OC,i,i,i,i,i,i
NC(=O)c1ccccc1NC(=O)COc1ccc(Cl)cc1,i,29,i,i,90,i
CCS(=O)(=O)N1N=C(c2cccc(NS(C)(=O)=O)c2)CC1c1ccccc1 (stereo not given),nt,i,i,i,i,i
O=C(N/N=C/c1cccc(Oc2ccccc2)c1)c1ccncc1,nt,i,i,i,i,3.7µM
CC(=O)N1CCN(S(=O)(=O)c2cccc(C(=O)OCc3ccc(C(C)(C)C)cc3)c2)CC1,nt,nt,12µM,i,nt,9.3µM
NC(=O)c1cc(S(=O)(=O)NCCc2ccc(S(N)(=O)=O)cc2)cs1,i,i,i,i,i,i
O=C(Nc1ccn(-c2ccccc2)n1)c1ccc(S(=O)(=O)N2CCCCCC2)cc1,i,i,1µM,i,i,?
Cc1cccc(OCC2=N/C(=C\N(C)C)C(=O)O2)c1,i,21.5,i,i,i,i
CC(CCc1ccccc1)NC(=O)CN1C(=O)NC2(CCCCC2C)C1=O (stereo not given),nt,nt,i,i,nt,i
CCCc1ccc(S(=O)(=O)N2CCN(C(C)C(=O)NCc3ccccc3)CC2)cc1 (stereo not given),nt,nt,?,i,nt,?
Cc1ccc(S(=O)(=O)N(C)C)cc1NC(=O)C1CCCCC1,i,i,i,i,i,i
COC(=O)[C@H](C)N(Cc1ccc(Cl)c(Cl)c1)S(=O)(=O)CCN1CCCC1,nt,nt,nt,i,nt,nt
Cc1ccc(Nc2ncnc3sc(C)c(C)c23)cc1,i,24.0,i,i,78.8,9.28µM
Cc1cc(C(=O)COC(=O)C23CC4CC(CC(O)(C4)C2)C3)c(C)n1C,nt,nt,nt,i,nt,nt
O=C(N/N=C/c1ccncc1)c1ccc(COc2cccc3cccnc23)cc1,nt,i,8.3µM,i,i,?
O=C(Nc1ccc(OC(F)F)c(Cl)c1)[C@@H]1CCCN1C(=O)c1cccs1,i,i,?,i,i,4.15µM
Cn1c(=NC(=O)C(C)(C)C)sc2cccc(F)c21,i,i,i,i,57.9,i
CSc1ccccc1C(=O)NCCSc1ccc(C)cc1,i,i,i,i,i,i
c1cnc2ccc3ncccc3c2c1,i,i,i,i,i,i
Cc1ccc(NC(=O)[C@@H](CC(C)C)NC(=O)[C@@H]2Cc3ccccc3CN2)cc1,i,i,i,i,61,i
CCS(=O)(=O)c1nc(S(=O)(=O)c2ccc(C)cc2)c(N2CC(C)OC(C)C2)s1 (stereo not given),i,i,i,i,i,15µM
O=C(O)CC/C(=N\Nc1ccccc1[N+](=O)[O-])c1cccs1,i,47,i,i,58,i
CC(=O)Oc1ccc(OC(C)=O)c(SCCCCCN2CCOCC2)c1,i,i,5.22µM,i,i,7.38µM
Cc1cc(C(=O)CN2C(=O)NC(CC(C)C)C2=O)c(C)n1C1CC1 (stereo not given),nt,nt,nt,i,nt,nt
N/C(=N\OC(=O)Cc1ccccc1)c1ccccc1Cl,nt,59,i[5.75 µM],i,94,i
CN(C)c1ccc(/C=N\NC(=O)c2cccc3cc[nH]c23)cc1,i,32.4,i,i,55.9,?
Cc1ccc(-c2ccnc(-c3ccc(O)cc3)n2)cc1,nt,31.5,i,i,80.1,i
CCn1c2ccccc2c2cc(NC(=O)C(=O)NCC3CCCO3)ccc21 (stereo not given),i,i,?,i,i,i
COc1ccc(/C=C(\NC(=O)c2ccccc2)C(=O)N2CCC(C)CC2)cc1,nt,nt,13.1µM,i,nt,i
